aSyn UTR inh: MLPCN primary screen, SNCA 5' untranslated region; alpha-synuclein 5'UTR reporter, inhibitor activity; inhibition, % (tested at 7.5 µM); 0.82% of 300,000 active; AID 1813, 2009; in the data active = inhibition above about 60%; inconclusive = no clear call, values can overlap the other calls;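 note: H4 neuroglioblastoma cells stably carrying SNCA 5'UTR luciferase fusion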
KLF5 inh: KLF5 expression inhibitors, primary screen, DLD-1 cells, luminescence. DLD-1 KLF5 promoter-luciferase reporter. inhibition, % at 5 µM. 0.23% of 290,000 active. AID 1700, 2009;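 active = inhibition above a per-plate limit of that plate's mean compound inhibition plus 3 SD, cut at about 60% in these data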;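 note: higher means less KLF5 promoter-driven luciferase light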
697 NFkB inh: inhibitors of PMA/ionomycin-induced NF-kB reporter, 697 cells, primary screen, B-cell NF-kB inhibitor project, cell-based, luminescence, uHTS; AID 435022, 2010; 697 B-cell NF-kB luciferase reporter, 16 h; 0.33% of 330,000 active; inhibition, % at 4 µM; in the data active = inhibition above about 35%
Jurkat NFkB inh: inhibitors of induced NF-kB luciferase reporter, primary screen, TCR NF-kB activation inhibitor project, cell-based, luminescence, uHTS; 0.53% of 330,000 active; Jurkat, PMA/ionomycin-induced NF-kB luciferase reporter; inhibition, % at 4 µM; in the data active = inhibition above about 50%
Gli-Sufu block: Gli-Sufu pathway antagonists, primary screen, luciferase luminescence, Sufu-KO-LIGHT cells, uHTS | Sufu-KO-LIGHT fibroblasts, Gli luciferase reporter luminescence | inhibition, % at 5 µM | 0.74% of 340,000 active;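 active = inhibition above about 55%, limit read from the data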
Mdm2-MdmX inh: inhibitors of human Mdm2-MdmX association, primary screen, cell-based, luminescence, split luciferase, SaOS-2, uHTS | 3% of 330,000 active | SaOS-2 split-luciferase Mdm2/MdmX complementation | inhibition, % at 8 µM | Protein Mdm4 (Homo sapiens) + E3 ubiquitin-protein ligase Mdm2 (Homo sapiens), … | AID 485346, 2010;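 active = inhibition of at least 50% at 8 µM in the primary screen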
Target sequence (O15151 whole entry, looked up): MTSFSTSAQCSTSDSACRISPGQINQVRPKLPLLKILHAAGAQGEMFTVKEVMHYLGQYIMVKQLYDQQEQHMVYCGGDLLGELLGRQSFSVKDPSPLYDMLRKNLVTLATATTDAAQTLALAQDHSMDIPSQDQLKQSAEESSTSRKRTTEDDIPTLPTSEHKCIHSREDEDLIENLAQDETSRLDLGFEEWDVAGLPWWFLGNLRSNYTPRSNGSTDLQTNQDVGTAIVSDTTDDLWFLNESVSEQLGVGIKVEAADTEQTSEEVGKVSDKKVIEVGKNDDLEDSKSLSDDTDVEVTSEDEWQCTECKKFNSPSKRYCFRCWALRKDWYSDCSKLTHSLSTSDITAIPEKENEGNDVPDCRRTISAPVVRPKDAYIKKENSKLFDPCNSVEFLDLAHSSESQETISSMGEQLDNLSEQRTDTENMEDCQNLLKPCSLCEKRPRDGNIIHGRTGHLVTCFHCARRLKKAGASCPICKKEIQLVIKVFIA
Target sequence (Q00987 whole entry, looked up): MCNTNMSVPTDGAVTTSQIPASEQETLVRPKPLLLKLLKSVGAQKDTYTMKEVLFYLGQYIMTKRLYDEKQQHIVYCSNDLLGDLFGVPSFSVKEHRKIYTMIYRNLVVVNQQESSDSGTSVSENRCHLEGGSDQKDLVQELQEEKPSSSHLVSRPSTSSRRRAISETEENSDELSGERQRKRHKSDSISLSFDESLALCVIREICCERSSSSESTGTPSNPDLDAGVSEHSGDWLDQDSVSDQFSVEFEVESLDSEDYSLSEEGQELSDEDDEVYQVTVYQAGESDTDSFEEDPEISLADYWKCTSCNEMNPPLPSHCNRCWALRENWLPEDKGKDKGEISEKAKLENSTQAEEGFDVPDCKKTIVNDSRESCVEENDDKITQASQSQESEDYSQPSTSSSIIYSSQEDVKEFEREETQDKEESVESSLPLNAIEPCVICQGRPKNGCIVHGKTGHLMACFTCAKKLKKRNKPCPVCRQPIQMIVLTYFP
Mdm2-MdmX conf: Mdm2-MdmX complex disruptors, retested hits, confirmation, luminescence, single concentration; shares compounds with Mdm2-MdmX inh; Mdm2-MdmX binding, luminescent assay; inhibition, % at 8 µM; 55% of 10,000 active; AID 489028, 2010; in the data active = inhibition above about 40%
Full FLuc ctr: full-length luciferase signal inhibition, confirmation, counter-screen for Mdm2/MdmX interaction inhibitor project, cell-based, single concentration, SaOS-2; 77% of 6,200 active; AID 504607, 2011; shares compounds with Mdm2-MdmX inh; inhibition, % at 8 µM; SaOS-2 full-length luciferase counterscreen, luminescence;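 active = mean inhibition at 8 µM reaching about 37%, which flags the compound as non-specific, limit read from the data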;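 note: p53-null SaOS-2 cells with luciferase driven by a doxycycline-inducible promoter; compound on cells about two nights before reading with doxycycline added after day one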
A number is an active result; . = inactive; ? = inconclusive; / = not tested or not shown. An excerpt weighted towards active compounds, which were near 4.1% of everything screened.

SMILES	aSyn UTR inh	KLF5 inh	697 NFkB inh	Jurkat NFkB inh	Gli-Sufu block	Mdm2-MdmX inh	Mdm2-MdmX conf	Full FLuc ctr
CC(C)Oc1ccc(C(CCNCc2ccc(O)cc2)c2ccccc2)cc1 (stereo not given)	.	.	.	.	.	91.2	69.7	57.5
O=C(O)c1ccc(N2CCCS2(=O)=O)cc1	.	.	.	.	.	.	/	/
CN1CCN(C(=O)c2cc(C(C)(C)C)cc(C(C)(C)C)c2)CC1	.	.	.	.	.	.	/	/
CC(=O)O[C@H]1[C@H](O)[C@H](Oc2c(O)c(C)c3c4c2[C@@H](C)CC[C@@H]4[C@@H](C)C[C@H]3C=C(C)C)O[C@@H](C)[C@H]1O	/	/	.	.	.	73.8	.	/
COc1ccc(C2=Nn3c(nnc3C3CCCCC3)SC2)cc1OC	.	.	.	.	.	.	/	/
CC(C)(C)c1nc(NC(=O)Nc2ccccc2)sc1Br	.	.	.	.	.	66	.	/
Oc1[nH]c2ccccc2c1N=NC(=S)NCC1CCCO1 (stereo not given)	.	.	.	.	.	.	/	/
Cc1ccc(S(=O)(=O)c2cc3c(=O)n4cccc(C)c4nc3n(Cc3ccncc3)c2=N)cc1	.	.	.	.	.	53	.	/
Cc1cc(Nc2ccccc2)n2nc(C)c(-c3ccccc3)c2n1	.	.	.	.	.	.	/	/
Clc1ccc2[nH]cc(-c3nnnn3-c3ccccc3)c2c1	.	.	.	.	.	.	/	/
O=C(CCN1C(=O)/C(=C/c2ccccc2Cl)SC1=S)Nc1cccnc1	.	.	.	.	.	.	/	/
CC(C)Sc1nc2c(cnn2-c2ccccc2)c(=O)[nH]1	.	.	.	.	.	.	/	/
COc1ccccc1N1CCN(c2ccc3cc(S(=O)(=O)N4CCCCC4)ccc3n2)CC1	.	.	.	.	.	51	.	/
CN(C(=O)CN1C(=O)S/C(=C\c2ccc(Cl)cc2)C1=O)C1CCS(=O)(=O)C1 (stereo not given)	.	.	.	.	.	.	/	/
COc1ccccc1/C=C/C1(C(=O)NC2CCCC2)CC(=O)N1c1ccccc1 (stereo not given)	.	.	.	.	.	65.1	63.5	79.2
CC/C(C)=N/Nc1cccc([N+](=O)[O-])c1	.	.	.	.	.	.	/	/
O=S(=O)(c1cccc2ccccc12)N1CCC2CC1c1cc(Cl)ccc12 (stereo not given)	/	/	/	/	.	/	/	/
C#CCOCCOCCOCCNc1nc(N2CCN(C(=O)[C@H](CCCCN)n3cc(CN)nn3)CC2)nc(N2CCN(C(=O)[C@H](CCC(=O)O)n3cc([C@@H](N)CCSC)nn3)CC2)n1	/	/	.	.	.	.	/	/
CCCCCCCCCCC[N+](C)(C)CC/C=C1/c2ccccc2Sc2ccc(Cl)cc21	.	.	.	.	.	77.8	68.6	.
Fc1ccc(Oc2nc(-c3ccccn3)nc3ccccc23)cc1	.	.	.	.	.	56.9	.	/
O=[N+]([O-])c1ccc(-c2nc(NCc3ccccc3)c3ccccc3n2)cc1	.	.	.	.	.	60	.	/
Cn1nc(-c2ccc(OCC(=O)Nc3cccnc3)cc2)c2ccccc2c1=O	.	.	.	.	.	63.7	.	/
Cc1cccc(NC(=O)Nc2ccccc2[N+](=O)[O-])n1	.	.	.	.	.	.	/	/
COCCNC(=O)CSc1nnc(NC(=O)C2CC(=O)N(c3ccccc3OC)C2)s1 (stereo not given)	.	.	.	.	.	.	/	/
Clc1ccc2ncc(-c3nnnn3-c3ccccc3)c(-c3ccccc3)c2c1	.	.	.	.	.	56	.	43
SMILES	aSyn UTR inh	KLF5 inh	697 NFkB inh	Jurkat NFkB inh	Gli-Sufu block	Mdm2-MdmX inh	Mdm2-MdmX conf	Full FLuc ctr
Cc1ccc(NS(=O)(=O)c2ccc(Cl)c(NC(=S)NC(=O)C3CCCCC3)c2)cc1Cl	.	.	.	.	.	71.7	.	/
COc1cc(OC)c2ccc(=O)oc2c1C(CCN1CCCC(C)C1)c1ccc(N(C)C)cc1 (stereo not given)	.	/	.	.	.	.	/	/
Cc1ccc(C2(C(F)(F)F)NC(=O)N3CCN=C3S2)cc1 (stereo not given)	.	.	.	.	.	.	/	/
COc1ccc(NC(=O)CN(C)S(=O)(=O)c2ccc3c(c2)CC(C)N3C(C)=O)cc1OC (stereo not given)	.	.	.	.	.	.	/	/
CCN(CC(=O)NC1CCS(=O)(=O)C1)S(=O)(=O)c1ccccc1Cl (stereo not given)	.	.	.	.	.	.	/	/
CCS(=O)(=O)c1ccc(O)c(NC(=O)c2cc(OC)c(OC)c(OC)c2)c1	.	.	.	.	.	.	/	/
c1csc(CNc2ncnc3ccc(-c4ccoc4)cc23)c1	/	/	.	.	.	65	66	.
O=C(NCCO)c1cc2ccccc2cc1O	.	.	.	.	.	.	/	/
Cc1cc(O)c2c(c1)CC1C3CCC4CC(=O)CCC4(C)C3CC(=O)C21C (stereo not given)	/	/	/	/	.	/	/	/
Cc1ccc(NC(=S)N(CCN(C)C)Cc2cccs2)cc1	.	.	.	.	.	.	/	/
Cc1ccc2nc(NC(=O)CN(C)S(=O)(=O)c3cccc4nsnc34)sc2c1	.	.	.	.	.	55	69	58
Cc1ccc(-c2cc(C(=O)OCC(=O)N(C)c3c(N)n(Cc4ccccc4)c(=O)[nH]c3=O)c3ccccc3n2)o1	.	/	.	.	.	.	/	/
CNC(=O)COc1ccc(-c2nn(C)c(=O)c3ccccc23)cc1	.	.	.	.	.	.	/	/
CC1CCC(C(C)C)C(OCC(O)CNC(C)c2ccccc2)C1 (stereo not given)	.	.	.	.	.	60	46	70
COc1ccc(-c2oc(NC(=O)CCl)c(C#N)c2-c2ccc(OC)cc2)cc1	.	.	.	.	.	97.8	64.8	55.4
Cc1nn(CC(C)C)c2sc(C(=O)NC3CC(C)(C)NC(C)(C)C3)cc12	.	.	.	.	.	.	/	/
CC1CCN(CC2C(=O)O[C@@H]3C[C@@]4(C)CCC[C@H](C)C4=C[C@H]23)CC(C)(C)C1 (stereo not given in full)	.	.	.	.	.	65	43	44
COc1ccc(NC(=O)c2cc3c(=O)n(C)c4ccccc4c3n2C)cc1Cl	.	.	.	.	.	62	.	/
CCCc1ccc(-c2cc(C(=O)Nc3ccc([N+](=O)[O-])cn3)c3ccccc3n2)cc1	.	.	.	.	.	.	/	/
COc1ccc(Nc2nc(-c3ccccc3O)nc3ccccc23)cc1	.	.	.	.	.	.	/	/

Screens (PubChem)
